Assay outcomes from PubChem.
Shown are actives, neighbours in structure and some others; about 32% of the full set was active somewhere.
CYP2C9 inhib – human CYP2C9 inhibition; P11712; CYP2C9 Supersomes, luciferin-H conversion, luminescence; inhibition, % at 5 µM; 20% of 96,000 active; AID 777;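 active = blocking of liver enzyme CYP2C9 beyond about 50% at 5 µM, limit read from the data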
CYP2C9 act – CYP2C9 (human) activation | P11712 | recombinant CYP2C9, luciferin-H conversion, luminescence; stronger effect = higher value; factor 1 = untreated enzyme, 0 = blocked | activation factor at 5 µM | 1.4% of 96,000 active;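 active = activation factor of 2 or more for CYP2C9 at a 5 µM dose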;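 also: 0 = sulfaphenazole-blocked wells and 1 = vehicle-only wells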
PostGolgi yeast – growth inhibition of a yeast mutant, post-Golgi transport screen. post-Golgi transport phenotypic cell assay. 0.9% of 98,000 active. inhibition, % at 10 µM. AID 739;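 also: yeast cells grown in 1536-well plates; yeast grown about 18 h at 30C before absorbance read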
CYP2C19 inh – blocks human cytochrome P450 2C19; inhibition, % at 5 µM; P33261; 21% of 96,000 active; AID 778; CYP2C19 Supersomes, luciferin-H EGE luminescence, 30 min;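 active = CYP2C19 inhibition above a set limit at 5 µM in the primary screen, cut at about 50% in these data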;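 also: plate controls were negative control wells for no effect and 2.5 mM tranylcypromine positive control for full effect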
Target sequence (P33261 whole entry, looked up): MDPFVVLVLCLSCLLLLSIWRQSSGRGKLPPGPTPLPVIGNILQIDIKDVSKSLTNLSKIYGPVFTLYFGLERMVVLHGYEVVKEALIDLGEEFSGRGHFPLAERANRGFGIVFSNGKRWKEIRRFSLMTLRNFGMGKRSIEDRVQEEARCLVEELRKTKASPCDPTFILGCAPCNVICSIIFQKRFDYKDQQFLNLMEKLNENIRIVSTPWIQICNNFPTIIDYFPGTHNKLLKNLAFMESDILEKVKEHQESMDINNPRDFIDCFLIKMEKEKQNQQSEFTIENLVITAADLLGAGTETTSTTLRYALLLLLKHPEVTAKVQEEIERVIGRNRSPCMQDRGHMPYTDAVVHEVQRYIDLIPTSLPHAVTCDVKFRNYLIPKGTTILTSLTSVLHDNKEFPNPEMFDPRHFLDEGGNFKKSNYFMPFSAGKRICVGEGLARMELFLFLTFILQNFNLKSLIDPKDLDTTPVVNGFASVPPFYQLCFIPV
CYP2C19 act – cytochrome P450 2C19 (human) activation | P33261 | recombinant CYP2C19, luciferin-H EGE luminescence; stronger effect = higher value; 0 = fully inhibited enzyme, 1 = untreated enzyme | activation factor at 5 µM | 96,000 tested, under 10 active | AID 1025;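 active = activation factor of at least 2 at 5 µM in the primary screen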;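 also: 0 = wells with 2.5 mM tranylcypromine and 1 = vehicle-only wells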
PostGolgi ctrl – growth of the yeast control strain, post-Golgi counter-screen | efflux-deficient yeast background strain, growth absorbance A615, 16 h | inhibition, % at 10 µM | 5% of 98,000 active
An asterisk follows results filed as active. Rule as the data show it, unless noted: active = inhibition above about 30%; inactive = the rest.

Screening CN1/C(=C/C(=O)c2nc(S(C)(=O)=O)ncc2Cl)C(C)(C)c2ccccc21 returned CYP2C9 inhib 32, CYP2C9 act 0.7, PostGolgi yeast 16, CYP2C19 inh 9, CYP2C19 act 0.9 and PostGolgi ctrl 60*.
Screening O=C(NC1CC1)C1CCCN1S(=O)(=O)c1ccc2ccccc2c1 (configuration not stated) returned CYP2C9 inhib -80, CYP2C9 act 1.8, PostGolgi yeast -3, CYP2C19 inh 43, CYP2C19 act 0.6 and PostGolgi ctrl 3.
Cc1ccc(CN=C2Nc3ccccc3CS2)cc1 was read as CYP2C9 inhib 35, CYP2C9 act 0.7, PostGolgi yeast 18, CYP2C19 inh 71*, CYP2C19 act 0.3 and PostGolgi ctrl 21.
`COc1cccc(CNC(=O)CCS(=O)(=O)c2cccc3nsnc23)c1` gave CYP2C9 inhib -33, CYP2C9 act 1.3, PostGolgi yeast 2, CYP2C19 inh 64*, CYP2C19 act 0.4 and PostGolgi ctrl 4.
`CCOC(=O)c1sc(=S)n(CC)c1N` gave CYP2C9 inhib 72*, CYP2C9 act 0.3, PostGolgi yeast -9, CYP2C19 inh 84*, CYP2C19 act 0.2 and PostGolgi ctrl 7.
For CC(=O)c1ccc(Oc2ncnc3sccc23)c(CN2CCOCC2)c1 the results were PostGolgi yeast 1 and PostGolgi ctrl 0.
Cc1ccc(S(=O)(=O)c2ccc(Oc3cccc(C)c3)cc2)cc1 was read as CYP2C9 inhib 53*, CYP2C9 act 0.5, PostGolgi yeast -4, CYP2C19 inh 31, CYP2C19 act 0.7 and PostGolgi ctrl 8.
C=C(C)COc1ccc(-c2[nH]ncc2Oc2ccccc2OCC)c(O)c1 was read as CYP2C9 inhib 100*, CYP2C9 act 0, PostGolgi yeast 49*, CYP2C19 inh 96*, CYP2C19 act 0 and PostGolgi ctrl 19.
For Cc1nnc(SCc2nnc(-c3ccccc3Br)o2)n1-c1ccccc1 the results were CYP2C9 inhib -96, CYP2C9 act 2*, PostGolgi yeast -2, CYP2C19 inh 82*, CYP2C19 act 0.2 and PostGolgi ctrl -4.
`O=C(CSc1nnc(Cc2ccccc2)o1)NCCN1C(=O)CSC1=O` gave CYP2C9 inhib -4, CYP2C9 act 1, PostGolgi yeast 4, CYP2C19 inh 5, CYP2C19 act 1 and PostGolgi ctrl -6.
`COC(=O)c1[nH]c2ccc(C)cc2c1NC(=O)CN1CCCc2ccccc21` gave CYP2C9 inhib 85*, CYP2C9 act 0.2, PostGolgi yeast -2, CYP2C19 inh 23, CYP2C19 act 0.8 and PostGolgi ctrl 48*.
Screening O=C(/C=C/c1cccc([N+](=O)[O-])c1)NCCSc1ccccc1 returned CYP2C9 inhib -33, CYP2C9 act 1.3, PostGolgi yeast -7, CYP2C19 inh 11, CYP2C19 act 0.9 and PostGolgi ctrl 10.
For Cc1ccnc2ccc(-c3nc4ccccc4o3)cc12 the results were CYP2C9 inhib 0, CYP2C9 act 1, PostGolgi yeast 3, CYP2C19 inh 18, CYP2C19 act 0.8 and PostGolgi ctrl 10.
For O=c1/c(=C\c2cccnc2)sc2nc3ccccc3n12 the results were CYP2C9 inhib 19, CYP2C9 act 0.8, PostGolgi yeast 12, CYP2C19 inh 37, CYP2C19 act 0.6 and PostGolgi ctrl 6.
`O=C(Cc1ccccc1)NC(NCCCN1CCOCC1)(C(F)(F)F)C(F)(F)F` gave CYP2C9 inhib 18, CYP2C9 act 0.8, PostGolgi yeast 13, CYP2C19 inh 15, CYP2C19 act 0.8 and PostGolgi ctrl -2.
O=C(COC(=O)c1ccc(O)cc1)Nc1ccc(N2CCCCC2)cc1 was read as CYP2C9 inhib 74*, CYP2C9 act 0.3, PostGolgi yeast -7, CYP2C19 inh 64*, CYP2C19 act 0.4 and PostGolgi ctrl -4.
Cc1cc(Nc2ccccc2)n(-c2ccc(Br)cc2)n1 was read as CYP2C9 inhib 97*, CYP2C9 act 0, PostGolgi yeast -1, CYP2C19 inh 90*, CYP2C19 act 0.1 and PostGolgi ctrl 12.
CN1CCN(C(=O)/C(=C/c2ccccc2)c2ccccc2)CC1 was read as CYP2C9 inhib 9, CYP2C9 act 0.9, PostGolgi yeast -6, CYP2C19 inh 34, CYP2C19 act 0.7 and PostGolgi ctrl 7.
CC(C)c1ccc(OCC(=O)NCc2ccco2)cc1 was read as CYP2C9 inhib 74*, CYP2C9 act 0.3, PostGolgi yeast 7, CYP2C19 inh 90*, CYP2C19 act 0.1 and PostGolgi ctrl 10.
Screening CC1(C)Cc2ccccc2-c2nc3ccccc3c(=O)n21 returned CYP2C9 inhib 34, CYP2C9 act 0.7, PostGolgi yeast -11, CYP2C19 inh 18, CYP2C19 act 0.8 and PostGolgi ctrl 13.
O=C(NCCCN1CCCCCC1)c1ccc2c(c1)NC(=O)C(N1CCOCC1)S2 (configuration not stated) was read as CYP2C9 inhib 3, CYP2C9 act 1, PostGolgi yeast -5, CYP2C19 inh 13, CYP2C19 act 0.9 and PostGolgi ctrl -1.
For CN(C(=O)c1ccncc1)C1CC(C)(C)N(O)C(C)(C)C1 the results were CYP2C9 inhib 8, CYP2C9 act 0.9, PostGolgi yeast 3, CYP2C19 inh 96*, CYP2C19 act 0 and PostGolgi ctrl -4.
Screening COc1ccc(C2CC(c3ccc(Cl)cc3Cl)n3nc(N)nc3N2)cc1 (configuration not stated) returned PostGolgi yeast 9 and PostGolgi ctrl -2.
COC(=O)Nc1ccccc1C(=O)N1CCCCC1 was read as CYP2C9 inhib 1, CYP2C9 act 1, PostGolgi yeast 7, CYP2C19 inh 41, CYP2C19 act 0.6 and PostGolgi ctrl 2.
For Cc1cc(NC(=O)CSc2nnc(-c3cccnc3)n2N)no1 the results were CYP2C9 inhib -22, CYP2C9 act 1.2, PostGolgi yeast -7, CYP2C19 inh -42, CYP2C19 act 1.4 and PostGolgi ctrl -11.
CCOC(=O)c1ccc(Nc2nnc3nc(C)cc(C)n23)cc1 was read as CYP2C9 inhib 0, CYP2C9 act 1, PostGolgi yeast 15, CYP2C19 inh 5, CYP2C19 act 0.9 and PostGolgi ctrl 9.
For N#Cc1nc(COc2ccccc2)oc1N1CCC(Cc2ccccc2)CC1 the results were CYP2C9 inhib 87*, CYP2C9 act 0.1, PostGolgi yeast -5, CYP2C19 inh 55*, CYP2C19 act 0.4 and PostGolgi ctrl 40*.
Screening CC(NC(=O)NCc1cccnc1)(C(F)(F)F)C(F)(F)F returned CYP2C9 inhib 33, CYP2C9 act 0.7, PostGolgi yeast 0, CYP2C19 inh 77*, CYP2C19 act 0.2 and PostGolgi ctrl 11.
Screening COC(=O)CCN(C)CCC(=O)OC returned CYP2C9 inhib -4, CYP2C9 act 1, PostGolgi yeast -18, CYP2C19 inh -8, CYP2C19 act 1.1 and PostGolgi ctrl 13.
CCCCC(CCC(=O)O)(C(=O)OCC)c1csc(N)n1 (configuration not stated) was read as CYP2C9 inhib -1, CYP2C9 act 1, PostGolgi yeast -3, CYP2C19 inh 6, CYP2C19 act 0.9 and PostGolgi ctrl 4.
